Data reported in the supplement of paper PMC10981050.
Several values for one entry are separate records, joined by “and”; a condition that tells them apart may be missing. Identical values can stand only once. Counter-ions that a name gives are not always drawn.

Columns and labels:
Experiment in all cases: cell viability relative to vehicle control; higher = less cytotoxic
Details in all cases: 10 µM
K562 = system: K562
How it was run: (§1)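 Screening covered the Selleck bioactive, kinase and epigenetic probe libraries, less identity-inconsistent compounds, on CRISPR-edited mutant clones and isogenic wild-type clones of four leukaemia lines. Cells, at 2000 per well in 50 µL medium, received a single 10 µM acoustically dispensed dose. After 48 h the supernatant was removed and CellTiter-Glo luminescence was read. Viability was analysed in Genedata Screener as percent of the on-plate vehicle control.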

MARIMO = system: MARIMO
How it was run: as §1

MOLM14 = system: MOLM14
How it was run: as §1

OCI-AML2 = system: OCI-AML2
How it was run: as §1

Structure (SMILES)	cell viability (K562; SRSF2 genotype: SRSF2 P95H/wt)	cell viability (K562; SRSF2 genotype: SRSF2 wt/wt) [%]	cell viability (MARIMO; SRSF2 genotype: SRSF2 P95H/wt) [%]	cell viability (MARIMO; SRSF2 genotype: SRSF2 wt/wt) [%]	cell viability (MOLM14; SRSF2 genotype: SRSF2 P95H/wt) [%]	cell viability (MOLM14; SRSF2 genotype: SRSF2 wt/wt) [%]	cell viability (OCI-AML2; SRSF2 genotype: P95H/wt) [%]	cell viability (OCI-AML2; SRSF2 genotype: wt/wt) [%]
N[C@H]1CC[C@H](N[C@@H]2C[C@H]2c2ccccc2)CC1	96% and 97.8%	93.3	89.7	88.5	87.5	86.2	71.3	84.6
COc1ccc(-c2ccc3c(N4CCOC[C@@H]4C)nc(N4CCOC[C@@H]4C)nc3n2)cc1CO	39.7% and 40.4%	35.5	54.4	46.2	30.4	26.2	26.5	27.7
CCc1cc2c(cc1CC)CC(NC[C@H](O)c1ccc(O)c3[nH]c(=O)ccc13)C2 [Indacaterol Maleate]	68.6% and 83.2%	75.8	73.3	77	62	71.2	52.5	60.1
Nc1ccc(S(=O)(=O)Nc2ncccn2)cc1 [Sulfadiazine]	108% and 105%	108	114	110	103	108	111	110
O=C(NCCS(=O)(=O)c1ccc(C(F)(F)F)cn1)c1ccc(Cl)cc1	103% and 96.6%	102	91.2	102	102	99.2	91.7	102
N=C(N)N [Guanidine (Aminoformamidine) HCl]	94.2% and 97%	103	104	98.3	97	98.7	102	98.1
COC(=O)[C@H](CCSC)NC(=O)c1ccc(NC[C@@H](N)CS)cc1-c1ccccc1	104% and 105%	110	77.4	78.5	83.4	90.1	113	113
O=C(O)c1ccco1 [2-Furoic acid]	95.7% and 95.1%	103	95.9	108	98.5	101	97.5	102
CO/N=C(\C(=O)N[C@@H]1C(=O)N2C(C(=O)OCOC(=O)C(C)(C)C)=C(/C=C\c3scnc3C)CS[C@H]12)c1csc(N)n1 [Cefditoren pivoxil]	103% and 99.7%	101	104	111	94.5	103	102	111
CCOc1ccccc1OC(c1ccccc1)C1CNCCO1 (stereo not given) [Reboxetine mesylate]	94.5% and 93.4%	90.7	81.9	91.7	92.2	95.8	70.1	97.4
CC(=O)O/N=C1/C(c2c(O)[nH]c3cc(Br)ccc23)=Nc2ccccc21 [BIO-acetoxime]	32.5% and 23.4%	25.4	82.2	88.4	33.1	24.4	73.2	76.2
O=C(O)c1ccc(-n2nc(-c3ccccc3O)nc2-c2ccccc2O)cc1 [Deferasirox (Exjade)]	93.5% and 95.5%	76.4	60.3	74	83.5	60	58.3	67.8
O=C(c1cncc(Br)c1)N1CCC(N2CCCC2)CC1	103% and 100%	98.7	106	100	101	101	104	120
CCN(CC)C(=O)C1(c2ccccc2)CC1CN (stereo not given) [Milnacipran HCl]	96.3% and 102%	96.8	99.6	106	102	105	106	108
C[C@@H](O)[C@H]1C(=O)N2C(C(=O)O)=C([C@H]3CCCO3)S[C@H]12 [Faropenem Sodium]	89.8% and 77.8%	82	88.3	94.3	88.3	90.3	87.1	97.4
CC12CCC(CC1=O)C2(C)C (stereo not given) [Camphor]	102%	103	104	108	105	104	102	99.1
CN1CCN(c2ccc(Nc3ncc4cc(C#N)c(=O)n(C5CCCC5)c4n3)cc2)CC1	79.5% and 104%	87.8	60.4	58.4	17.9	16.4	21.4	29.1
COc1cc(C=O)cc(OC)c1O [Syringaldehyde]	110% and 99.8%	96	102	112	99.2	105	94.8	114
Oc1ccc2ccccc2c1N=Nc1ccc(N=Nc2ccccc2)cc1 [Solvent Red 23]	83.7% and 81.2%	82	82.6	90.8	76	85.3	75.3	78.7
CO/N=C(/C(=O)N[C@@H]1C(=O)N2C(C(=O)OCOC(=O)C(C)(C)C)=C(C)CS[C@H]12)c1csc(N)n1 [Cefetamet pivoxil hydrochloride]	95.8% and 97%	102	95	104	92.5	103	107	98.1

Structure (SMILES)	cell viability (K562; SRSF2 genotype: SRSF2 P95H/wt)	cell viability (K562; SRSF2 genotype: SRSF2 wt/wt) [%]	cell viability (MARIMO; SRSF2 genotype: SRSF2 P95H/wt) [%]	cell viability (MARIMO; SRSF2 genotype: SRSF2 wt/wt) [%]	cell viability (MOLM14; SRSF2 genotype: SRSF2 P95H/wt) [%]	cell viability (MOLM14; SRSF2 genotype: SRSF2 wt/wt) [%]	cell viability (OCI-AML2; SRSF2 genotype: P95H/wt) [%]	cell viability (OCI-AML2; SRSF2 genotype: wt/wt) [%]
C=CC(=O)N1CC/C(=C\c2ccc(F)c([N+](=O)[O-])c2)C(=O)/C(=C/c2ccc(F)c([N+](=O)[O-])c2)C1	2.41% and 0.35%	0.44	0.25	0.39	0.29	0.29	0.26	0.35
CC(C)OC(=O)C1=CN(C(=O)c2ccc(F)c(F)c2)CC(C)(C)c2c1[nH]c1ccccc21 [Turofexorate Isopropyl (XL335)]	100% and 97.7%	103	96.7	102	97	98.5	92.7	96.7
CCCCCCOC(=O)NC(=N)c1ccc(NCc2nc3cc(C(=O)N(CCC(=O)OCC)c4ccccn4)ccc3n2C)cc1 [BIBR-1048 (Dabigatran)]	67% and 66.3%	67.2	55.2	55	0.49	0.53	55	35.7
O=C(Nc1ccncc1)c1cc([N+](=O)[O-])ccc1Cl	102% and 101%	91.5	106	102	70.5	106	83.2	73.9
Cc1cc(OCCCS(C)(=O)=O)cc(C)c1-c1cccc(COc2ccc3c(c2)OC[C@H]3CC(=O)O)c1	92.7% and 94.6%	91.3	93.2	104	94.3	98.2	85	101
Cc1ncc(COP(=O)(O)O)c(C=O)c1O [Pyridoxal 5-phosphate monohydrate]	97.8% and 103%	101	91.2	107	99.2	102	101	101
CN(C)[C@@H](CCOc1cccc2ccccc12)c1ccccc1 [Dapoxetine hydrochloride (Priligy)]	65.8% and 82.9%	73	52.7	59	53.9	58.8	58.9	63.1
CCn1c2ccccc2c2cc(Nc3ccnc(NCCCN4CCOCC4)n3)ccc21	4.34% and 6.16%	6.8	19.1	24.9	2.38	0.71	0.41	1.05
O=C1CN2Cc3c(ccc(Cl)c3Cl)N=C2N1 [Anagrelide hydrochloride]	94.6% and 89.8%	108	84.1	96.4	83.4	93.4	101	110
C[C@H]1O[C@@H](O[C@H]2CC[C@@]3(C)[C@@H](CC[C@]4(C)[C@@H]3C=CC3=C5CC(C)(C)CC[C@]5(CO)[C@@H](O)C[C@]34C)[C@]2(C)CO)[C@H](O[C@@H]2O[C@H](CO)[C@@H](O)[C@H](O)[C@H]2O)[C@@H](O[C@@H]2O[C@H](CO)[C@@H](O)[C@H](O)[C@H]2O)[C@H]1O [Buddlejasaponin IVb]	96.5% and 97%	97.8	98.4	108	98.3	102	101	106
OB1OCc2cc(F)ccc21 [Tavaborole (AN-2690)]	88.2% and 85.6%	84.3	85.4	87.8	82.8	85.1	87.8	82.8
COc1cc(CCc2cc(NC(=O)c3ccc(N4CC(C)NC(C)C4)cc3)n[nH]2)cc(OC)c1 (stereo not given)	68.8% and 79.7%	59.6	46	42.1	14.4	21.5	8.06	17.9
CCC(CC)(NC(=O)C(C)C)C(=O)N[C@@H](CCCN=C(N)N)C(=O)NC1(C(=O)NC(c2ccc(F)cc2)c2ccc(F)cc2)CCCC1	98.6% and 103%	106	93.8	98.3	93.4	99.3	97.9	108
CC1(C)[C@@H](O)CC[C@]2(C)[C@H]3C(=O)C=C4[C@@H]5C[C@@](C)(C(=O)O)CC[C@]5(C)CC[C@@]4(C)[C@]3(C)CC[C@@H]12 [Enoxolone (Glycyrrhetin)]	97.3% and 106%	102	109	105	104	103	110	106
Cn1nnc(-c2ccc(-c3ccc(N4C[C@H](CO)OC4=O)cc3F)cn2)n1 [Tedizolid]	87.1% and 82.2%	83.3	77.3	88.1	89.4	85.5	79.9	81.6
CC(C)=C[C@H]1C[C@](C)(O)[C@@H]2[C@H]3CC[C@@H]4[C@@]5(C)CC[C@H](OC6OC[C@H](O)[C@H](O[C@@H]7O[C@H](CO[C@@H]8O[C@H](CO)[C@@H](O)[C@H](O)[C@H]8O)[C@@H](O)[C@H](O)[C@H]7O[C@@H]7OC[C@@H](O)[C@H](O)[C@H]7O)[C@H]6O[C@@H]6O[C@@H](C)[C@H](O)[C@@H](O)[C@H]6O)C(C)(C)[C@@H]5CC[C@@]4(C)C34CO[C@@]2(C4)O1 (stereo not given in full) [Jujuboside A]	109% and 107%	102	101	104	109	102	91.6	101
NC(=O)c1ccc(N(C(N)=O)c2c(F)cccc2F)nc1-c1ccc(F)cc1F	97.7% and 97.3%	94.1	94	97.5	96.1	105	95.3	103
CCC(CC)CC1(C(=O)Nc2ccccc2SC(=O)C(C)C)CCCCC1	94.6% and 96.2%	103	96	97.5	90.1	95.5	83.2	85.5
O=S(=O)(O)c1ccc2cc(N=Nc3cc(S(=O)(=O)O)c4cccnc4c3O)ccc2c1	95.9% and 96.5%	89	93.5	107	96.9	95.2	88.5	94.5
Clc1ccc2nsnc2c1NC1=NCCN1 [Tizanidine HCl]	104% and 101%	104	94.3	107	103	99.6	101	106
